Source: PubChem BioAssay (several laboratories)
An excerpt weighted towards active compounds, which were near 5.3% of everything screened.
Mot1-301 SUMO = blocks SUMOylation pathway, rescuing yeast Mot1-301 growth; S. cerevisiae Mot1-301 growth rescue, ATP luminescence, 38.5C; percent above DMSO median, 100 means doubled; 1% of 320,000 active; growth rescue, % at 18.8 µM;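 active = every valid replicate shows activation above 250% relative to neutral control wells; inactive = the rest, any valid replicate at or below 250%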;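 also: OY570 slx delta 5 strain wells were the positive control but not used for scaling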
ALR inh = blocks human ALR sulfhydryl oxidase activity; P55789; purified ALR, DTT oxidation, H2O2 HRP-luminol luminescence; inhibition, % (no concentration beside the values); 3.8% of 290,000 active; AID 485317;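 active = mean replicate inhibition above about 79%, with every replicate also reaching it, limit read from the data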
Target sequence (P55789 whole entry, looked up): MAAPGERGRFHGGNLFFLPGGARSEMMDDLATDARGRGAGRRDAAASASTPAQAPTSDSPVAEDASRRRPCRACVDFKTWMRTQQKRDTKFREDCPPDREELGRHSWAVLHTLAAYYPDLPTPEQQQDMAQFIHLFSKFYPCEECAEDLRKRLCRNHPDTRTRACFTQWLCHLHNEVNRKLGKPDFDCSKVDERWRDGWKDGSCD
PfM18AAP inh = PfM18AAP enzyme inhibition. inhibition, % at 7.35 µM. 1.2% of 290,000 active. recombinant PfM18AAP, H-Glu-NHMec fluorogenic cleavage. AID 1822;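 active = inhibition above the campaign mean inhibition over all tested compounds plus 3 SD, cut at about 28% in these data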;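 also: 0% = plate median of test compound wells and 100% = 2 mM ZnCl2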
HIF act = HIF pathway transcriptional activation. activation, % at 7.5 µM (by protocol). 0.32% of 300,000 active. AID 1910. U2OS HRE-luciferase reporter, luminescence; normalized: DMSO 0%, desferrioxamine 100%;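 active = mean activation of at least 10% of the iron chelator positive control signal, with at least half of replicates also reaching 10%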
Mot1 SUMO dose = yeast SUMO pathway inhibition in dose response; shares compounds with Mot1-301 SUMO; S. cerevisiae Mot1-301 galactose growth, ATP luminescence, 24 h; -100 = growth of slx-deleted rescue strain; growth activity, percent, % at 42 µM; 2,300 tested, under 10 active; AID 493004;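 active = Signal drops as the depositor expects, and the fitted half-maximal dose is no more than ten times the top valid tested dose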;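 also: more negative values mean stronger growth rescue toward the control strain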
Starred values were filed as active, the others as inactive; x = not tested or not shown; + = active, no number.

SMILES | Mot1-301 SUMO | ALR inh | PfM18AAP inh | HIF act | Mot1 SUMO dose
CCOCCCNC(=O)C(c1ccc(OC)cc1)N(Cc1cccs1)C(=O)c1ccccn1 (stereo not given) | 522* | x | 4 | x | -1
CC(=O)c1ccc(S(=O)(=O)N(C)C(C)CCc2ccco2)cc1 (stereo not given) | -2 | 0 | -5 | 0 | x
CN(C)S(=O)(=O)c1ccc(C(=O)/C=C/c2cccnc2)cc1 | 644* | 3 | 11 | 0 | 0
Cc1ccc(NC(=O)O/N=C/c2ccc(N(C)C)cc2)cc1 | -6 | 27 | -3 | 5 | x
COc1ccc(NC(=O)CN(C)C(=O)c2cc(C)on2)cc1 | 678* | -2 | x | 0 | 0
CCOC(=O)N1CCN(S(=O)(=O)c2ccc(Br)s2)CC1 | 365* | 5 | -10 | 0 | 0
Cc1cccc(N(CC(=O)NCc2ccco2)C(=O)CCC(=O)Nc2ccccn2)c1C | -2 | x | 8 | 0 | x
COc1ccccc1-c1nnc(SCC(=O)NC2CCS(=O)(=O)C2)n1N (stereo not given) | + | -2 | 2 | -1 | 0
Cc1cccc(N2C(=O)CSC2c2cccnc2)c1 (stereo not given) | 686* | 99* | 2 | 0 | 0
CCOC(=O)c1sc2ncnc(N3CCN(c4ccc(OC)cc4)CC3)c2c1C | 623* | 13 | -12 | 0 | 1
Cc1ccccc1CC1(CO)CCCN(C(=O)CCCN2CCCCC2=O)C1 (stereo not given) | -23 | 5 | 3 | 2 | x
COc1cccc(COC(=O)CSCC(=O)Nc2cccc(C)c2)c1OC | -5 | -28 | x | -1 | x
c1ccc(-c2ccc(OCCCn3cncn3)cc2)cc1 | 78 | -13 | 1 | x | x
CCOC(=O)/C(=N\Nc1ccccc1Cl)N1CC(C)OC(C)C1 (stereo not given) | 173 | x | 2 | 0 | x
COc1ccc(OC)c(S(=O)(=O)N(C)CC(=O)Nc2ccccc2OC)c1 | -3 | -2 | -10 | 0 | x
O=[N+]([O-])c1ccccc1Nc1c2ccccc2nc2ccccc12 | 8 | 2 | -2 | -2 | x
O=C(CCn1cnnn1)Nc1ccc(Cl)cc1Cl | 721* | -1 | -9 | 0 | 1
CC(C)CC(=O)/C=C/n1c(=S)oc2ccccc21 | 24 | 6 | 9 | -1 | x
O=C(Nc1cc(F)ccc1F)C1CCCO1 (stereo not given) | + | -4 | -4 | 0 | 0
Cc1ccc(S(=O)(=O)N2CC=C(C(=O)NCc3ccc(F)cc3)CC2)cc1 | -15 | -31 | 11 | x | x
Cc1c(N=Cc2cc(Br)cc(Br)c2O)cccc1C(=O)O | 919* | 98* | 34* | -1 | 0
NC(=O)CSc1nnc(C2CC2)n1-c1ccccc1 | 7 | -22 | 1 | 0 | x
Cc1ccc(Nc2nc(N3CCN(C)CC3)nc(N)c2[N+](=O)[O-])cc1C | 3 | -1 | 1 | 0 | x
CC(C(=O)NCCN1CCOCC1)(c1ccccc1)c1ccccc1 | 667* | x | 0 | 0 | 0
COc1ccc(NC(=O)CN2C(=O)COc3ccc(S(=O)(=O)N4CCCCC4)cc32)c(OC)c1 | 486 | -10 | -2 | 0 | x
SMILES | Mot1-301 SUMO | ALR inh | PfM18AAP inh | HIF act | Mot1 SUMO dose
COc1cc(OC)cc(-c2c(-c3cccs3)c3cc(-c4ccc(OC)c(OC)c4)ccc3n2C)c1 | -5 | -5 | x | x | x
Cc1cc(F)ccc1S(=O)(=O)Nc1ncnc2sccc12 | 6 | -8 | -16 | 0 | x
COc1ccc(/C=C2\SC(=S)N(CCCC(=O)Nc3cc(C)on3)C2=O)cc1OC | + | 0 | -6 | 0 | 0
Cc1ccc2cccc(OCc3nnc(SCC(=O)O)n3C)c2n1 | + | -4 | -15 | 0 | 0
CCOC(=O)N1CCN(C(=O)c2cn(C)c3ccc(S(=O)(=O)N4CCOCC4)cc3c2=O)CC1 | -5 | -16 | -4 | -1 | x
c1ccc2cc(Cn3ccnc3)ccc2c1 | 413* | -9 | -14 | -1 | -1
O=C1CN(c2ccc(F)cc2)C(=S)N1c1ccccc1 | 318 | 0 | 1 | 2 | x
Cc1nc2c(-c3ccc(F)cc3)cnn2c2c1CCC2 | 583* | 1 | 7 | 1 | 0
Nn1cnnc1SCC(=O)Nc1ccc(C2CCCCC2)cc1 | -2 | 10 | 4 | 1 | x
O=C(NNC(=O)c1ccccc1F)c1cccc(S(=O)(=O)N2CCc3ccccc32)c1 | 11 | 13 | x | x | x
O=C(Cc1ccccc1)N1CCCC1c1ccccc1 (stereo not given) | + | -4 | 2 | 1 | 0
O=C(c1cc(N2C(=O)C3C4CCC(C4)C3C2=O)ccc1Cl)N1CCN(c2ccccc2)CC1 (stereo not given) | + | 6 | -5 | 0 | 1
Cc1c(/C=N/Nc2ccc([N+](=O)[O-])cn2)c2ccccc2n1Cc1ccccc1 | 486 | 15 | 6 | 0 | x
O=C(CCCn1c(=O)c2ccccc2n(CC(=O)NCc2ccco2)c1=O)NCc1ccco1 | -8 | 3 | -1 | 0 | x
CCn1c(N2CCN(C(=O)C34CC5CC(CC(C5)C3)C4)CC2)nc2ccccc21 | 389* | 12 | 2 | 0 | 0
O=[N+]([O-])c1ccc(O)c(C=Nc2ccc3nc(-c4ccccc4)[nH]c3c2)c1 | 51 | -15 | 10 | 2 | x
COc1ccc2c(c1OC)C(=O)N(c1ccc(OCc3ccccc3)cc1)C2=O | 6 | 2 | -12 | 0 | x
CCSc1nc2ccccc2c(=O)n1C1CCOC(C)(C)C1 (stereo not given) | 545* | 1 | -3 | 0 | 0
COc1ccccc1C(=O)NC(=O)COC(=O)Cc1ccccc1[N+](=O)[O-] | 617* | -1 | x | 0 | -1
O=C(CSc1nnc(-c2cccs2)n1-c1ccccc1)c1ccc2c(c1)OCCO2 | + | 5 | x | 1 | 0
O=C(Nc1nc2ccc(F)cc2s1)c1ccccn1 | 1 | 45 | 6 | -1 | x
Cc1cc(S(=O)(=O)NCC(C)C)ccc1OCC(=O)N1CCOCC1 | 867* | 0 | 0 | 0 | 0
CC1CCN(S(=O)(=O)c2cn(CC(=O)N3CCN(C)CC3)c(=O)c3ccccc23)CC1 | x | x | 0 | 0 | x
CCC(=O)Nc1ccc(/C(C)=N\NC(=O)c2ccc(OC)cc2)cc1 | 280 | 0 | -5 | 1 | x
COc1ccccc1NC(=O)CSc1nc(O)c(Cc2ccccc2)c(=O)[nH]1 | + | 88* | 6 | x | 1
COc1ccc(NS(=O)(=O)c2ccc3c(c2)N(C(C)=O)CCO3)c(OC)c1 | -1 | 0 | 5 | 0 | x
COc1ccc2c(c1)OC[C@H]1[C@H]2N2C(=O)[C@H](C)NC(=O)[C@@]2(C)[C@H]1c1ccccc1 | -6 | 2 | x | x | x
C[C@@]12C(=O)Nc3ccc(F)cc3C(=O)N1[C@H]1c3cc(Cl)ccc3OC[C@@H]1[C@@H]2c1ccccc1 | 409* | -3 | x | x | -1
O=C(N/N=C/c1ccc[nH]1)c1ccccc1[N+](=O)[O-] | -3 | 9 | 9 | 0 | x
CCn1c(SCC(=O)OC)nnc1-c1ccncc1 | 825* | -7 | -5 | -1 | 0
